miR-122 inh: activators of miR-122 sensor in Huh7 cells; activation, % at 12.5 µM; AID 623901; 0.14% of 340,000 active; Huh7 psiCHECK-miR122 Renilla luciferase sensor, 48 h;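 active = mean activation of 30% or more, with every replicate also reaching 30%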;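 also: 0% = median of neutral control wells and 100% = median of positive control wells; higher luciferase signal means stronger suppression of miR-122 activity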
* hit, by the source's call. This is one part of a sample in which hits are shown more often than they occur.

SMILES	miR-122 inh
COc1cccc(-c2cnc3c(c2)C(=O)N([C@H](C)CO)C[C@H](C)[C@@H](CN(C)CC2CCOCC2)O3)c1	5
C[C@@H]1CN([C@@H](C)CO)S(=O)(=O)c2ccc(C#Cc3ccccc3)cc2O[C@@H]1CN(C)C(=O)Nc1ccc2c(c1)OCO2	-1
COc1ccccc1-c1ccc2c(c1)O[C@H](CN(C)S(=O)(=O)c1ccc(C)cc1)[C@@H](C)CN([C@@H](C)CO)S2(=O)=O	2
COc1ccccc1-c1cnc2c(c1)C(=O)N([C@H](C)CO)C[C@H](C)[C@@H](CN(C)C(=O)c1ccccc1)O2	-14
C[C@H](O)C#Cc1cnc2c(c1)C(=O)N([C@@H](C)CO)C[C@H](C)[C@@H](CN(C)C(=O)CN(C)C)O2	-4
C[C@H]1CN([C@@H](C)CO)C(=O)c2cc(C#Cc3cccc(F)c3)cnc2O[C@H]1CN(C)CC1CCOCC1	-2
C[C@H](CO)N1C[C@H](C)[C@@H](CN(C)CC2CCCCC2)Oc2c(NC(=O)C3CC3)cccc2C1=O	-114
C[C@@H]1CN([C@@H](C)CO)C(=O)c2cc(C#Cc3cccnc3)cnc2O[C@H]1CN(C)S(C)(=O)=O	-7
CCOc1cc(NC(=O)c2ccccn2)c(OCC)cc1NC(=O)c1ccc(Cl)cc1	34*
C[C@H](CO)N1C[C@H](C)[C@@H](CN(C)CC2CCCCC2)Oc2c(NS(=O)(=O)c3cccs3)cccc2C1=O	33*
C[C@H]1CN([C@@H](C)CO)C(=O)c2cc(Br)cnc2O[C@H]1CN(C)Cc1ccc2c(c1)OCO2	12
C[C@H]1CN([C@@H](C)CO)C(=O)c2cc(C#Cc3cccc(F)c3)cnc2O[C@@H]1CN(C)C(=O)C1CC1	0
C[C@H](CO)N1C[C@H](C)[C@@H](CN(C)Cc2ccc3c(c2)OCO3)Oc2ncc(Br)cc2C1=O	-3
COc1nnc(-c2ccc(N3CCOCC3)c(NC(=O)c3ccccc3)c2)c2ccccc12	45*
C[C@H](CO)N1C[C@H](C)[C@@H](CN(C)C(=O)Nc2ccc3c(c2)OCO3)Oc2ncc(-c3ccccc3)cc2C1=O	-10
CC(C)CC#Cc1cnc2c(c1)C(=O)N([C@H](C)CO)C[C@@H](C)[C@H](CN(C)C(=O)Nc1ccccc1F)O2	-14
C[C@H]1CN([C@@H](C)CO)S(=O)(=O)c2ccc(-c3ccc(C(=O)N(C)C)cc3)cc2O[C@H]1CN(C)C(=O)C1CCOCC1	7
CCCNC(=O)N(C)C[C@H]1Oc2ncc(C#Cc3ccccc3F)cc2C(=O)N([C@H](C)CO)C[C@@H]1C	1
COC(=O)C[C@@H]1CC[C@@H]2[C@@H](COc3ccc(NS(=O)(=O)c4ccccc4F)cc3C(=O)N2C)O1	42*
COc1cccc(-c2ccc3c(c2)O[C@@H](CN(C)C(=O)C2CCCCC2)[C@@H](C)CN([C@H](C)CO)S3(=O)=O)c1	0
COC(=O)C[C@H]1CC[C@H]2[C@H](COc3ccc(NC(=O)Nc4ccccc4C)cc3C(=O)N2C)O1	-117
C[C@@H]1CN([C@@H](C)CO)C(=O)c2cc(C#CC3CC3)cnc2O[C@@H]1CN(C)Cc1ccncc1	1
CC(C)C#Cc1cnc2c(c1)C(=O)N([C@@H](C)CO)C[C@H](C)[C@H](CN(C)C(=O)c1ccccc1)O2	0
O=S(=O)(Nc1nccs1)c1ccc(NS(=O)(=O)c2cccs2)cc1	39*
C/C=C/c1ccc2c(c1)O[C@@H](CN(C)C(=O)c1cccnc1)[C@H](C)CN([C@@H](C)CO)S2(=O)=O	-7
SMILES	miR-122 inh
COc1cc(C(=O)Nc2ccc(S(=O)(=O)N3CCCCC3C)cc2)cc(OC)c1OC (stereo not given)	46*
C[C@H](CO)N1C[C@H](C)[C@@H](CN(C)CC2CCOCC2)Oc2ncc(-c3ccc(C#N)cc3)cc2C1=O	-4
C[C@H](CO)N1C[C@H](C)[C@H](CN(C)S(=O)(=O)c2ccc(Cl)cc2)Oc2ccc(NC(=O)Nc3ccc(C(F)(F)F)cc3)cc2CC1=O	-94
C[C@@H]1CN([C@@H](C)CO)S(=O)(=O)c2ccc(C#CC3CC3)cc2O[C@@H]1CN(C)C(=O)c1cccc(F)c1	42*
C[C@@H]1CN([C@H](C)CO)S(=O)(=O)c2ccc(C#CC3CC3)cc2O[C@@H]1CN(C)Cc1ccccn1	-22
C/C=C/c1ccc2c(c1)O[C@H](CN(C)C(=O)c1cccnc1)[C@@H](C)CN([C@H](C)CO)S2(=O)=O	-5
CC(=O)Nc1ccc(-c2cc(-c3ccc(NC(C)=O)cc3)nc(-c3ccc(NC(C)=O)cc3)n2)cc1	32*
COc1ccc(-c2cnc3c(c2)C(=O)N([C@@H](C)CO)C[C@@H](C)[C@H](CN(C)C(=O)C2CCOCC2)O3)cc1	0
CC(C)CC#Cc1cnc2c(c1)C(=O)N([C@@H](C)CO)C[C@@H](C)[C@@H](CN(C)C(=O)NC1CCCC1)O2	14
CO[C@@H]1CN(C)C(=O)c2ccc(NC(=O)c3cc(C)on3)cc2OC[C@@H](C)N(S(=O)(=O)c2ccccc2)C[C@H]1C	1
C[C@@H]1CN([C@@H](C)CO)C(=O)c2cc(C#Cc3ccccn3)cnc2O[C@H]1CN(C)CC1CCOCC1	-3
C[C@H]1CN([C@@H](C)CO)C(=O)c2cc(-c3ccc(F)cc3)cnc2O[C@H]1CN(C)C(=O)c1cccnc1	5
C[C@H]1CN([C@@H](C)CO)S(=O)(=O)c2ccc(C#CC(C)(C)O)cc2O[C@H]1CN(C)CC1CC1	4
COCC#Cc1cnc2c(c1)C(=O)N([C@@H](C)CO)C[C@H](C)[C@@H](CN(C)C(=O)Nc1ccc(OC)cc1)O2	4
C[C@@H]1CN([C@@H](C)CO)C(=O)c2cc(-c3ccncc3)cnc2O[C@H]1CN(C)C(=O)c1ccccc1F	1
COc1ccc(Cn2c(SCc3ccccc3C)nc3cc(OC)c(OC)cc3c2=N)cc1	62*
CCC(=O)Nc1ccc2c(c1)OC[C@@H](C)N(C(=O)CN1CCOCC1)C[C@@H](C)[C@@H](OC)CN(C)C2=O	-15
CCC(=O)Nc1ccc2c(c1)OC[C@H](C)N(C(=O)c1ccccc1F)C[C@@H](C)[C@@H](OC)CN(C)C2=O	-3
CC(=O)N(C)C[C@H]1Oc2cc(C#C[C@@H](C)O)ccc2S(=O)(=O)N([C@H](C)CO)C[C@H]1C	5
C[C@@H]1CN([C@H](C)CO)C(=O)c2cc(/C=C/c3ccccc3)cnc2O[C@@H]1CN(C)C(=O)c1cccnc1	4
C[C@H]1CN([C@@H](C)CO)C(=O)c2cc(-c3cccnc3)cnc2O[C@@H]1CN(C)Cc1ccc(Oc2ccccc2)cc1	6
CCCNC(=O)N(C)C[C@@H]1Oc2ncc(/C=C/c3ccccc3)cc2C(=O)N([C@@H](C)CO)C[C@H]1C	4
CCNC(=O)CCC(=O)Nc1cc(Cl)ccc1C	36*
COc1ccc(-c2cnc3c(c2)C(=O)N([C@H](C)CO)C[C@@H](C)[C@H](CN(C)C(=O)Cc2ccccc2)O3)cc1	3
C/C=C/c1ccc2c(c1)O[C@@H](CN(C)C(=O)c1ccc3c(c1)OCO3)[C@H](C)CN([C@@H](C)CO)S2(=O)=O	-31
CNC(=O)C[C@@H]1CC[C@H]2[C@@H](COc3ccc(NC(=O)NC(C)C)cc3C(=O)N2C)O1	70*
C/C=C/c1ccc2c(c1)O[C@@H](CN(C)C(=O)Cc1ccccn1)[C@@H](C)CN([C@@H](C)CO)S2(=O)=O	0
C[C@H](CO)N1C[C@H](C)[C@@H](CN(C)Cc2ccccc2)Oc2cc(-c3cncnc3)ccc2S1(=O)=O	-1
C[C@@H]1CN([C@@H](C)CO)S(=O)(=O)c2ccc(Br)cc2O[C@H]1CN(C)S(=O)(=O)c1cccc(F)c1	-1

Screening data as filed in PubChem BioAssay.
